Bioassay records: PubChem BioAssay, Sanford-Burnham Center for Chemical Genomics
tim10-1 inh – inhibits growth of tim10-1 mutant yeast | S. cerevisiae tim10-1 ts strain growth, BacTiter-Glo, 24 h | inhibition, % at 20 µM | 330,000 tested, 2.2% active | AID 463190;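 active = inhibition of at least 40%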;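 note: mutant grown at 25 °C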
TIM10 inh – growth inhibitors of TIM10 yeast strain; 330,000 tested, 1.4% active; inhibition, % at 10 µM; S. cerevisiae TIM10 strain growth, BacTiter-Glo luminescence, 24 h;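 active = inhibition of 40% or more at the single tested concentration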;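 note: wild-type TIM10 isogenic control strain grown at permissive 25 °C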
tim23-1 inh – tim23-1 yeast growth inhibition; inhibition, % at 20 µM; 330,000 tested, 1.3% active; S. cerevisiae tim23-1 growth, BacTiter-Glo luminescence, 24 h;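 active = growth inhibition of the mutant yeast at or above 50%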;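 note: temperature-sensitive mutant grown at 25 °C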
NLRP3 yeast inh – NALP3 inhibition in yeast | AID 2825 | Yeast reconstituted NLRP3/ASC/caspase-1, beta-gal luminescence, 24 h | 330,000 tested, 0.39% active | inhibition, % at 10 µM;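 active = inhibition of 50% or more; inactive = inhibition below 50%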
NALP1 inh – blocks the NALP1 inflammasome reconstituted in yeast; S. cerevisiae NALP1/ASC/caspase-1 growth, X-gal OD620, 72 h; inhibition, % at 10 µM; 280,000 tested, 0.61% active; AID 2071; in the data active = inhibition mostly above about 24%, no sharp cut-off; inactive = mostly below about 32%
tim10 confirm – confirmation of TIM10 yeast growth inhibitors; 4,600 tested, 63% active; AID 463215; S. cerevisiae tim10 strain growth, BacTiter-Glo luminescence, 24 h; inhibition, % at 10 µM; shares compounds with TIM10 inh;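 active = inhibition of yeast growth at or above a set limit in either of two replicates at 10 µM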; note: this counterscreen used the strain with wild-type TIM10
Large screens that a line does not name were inactive (follow-up assays come after a bar, where shown). The list is not random: actives were taken first. Their share in the collection is about 4.1%.

CCn1c(SCC(=O)NNC(=S)Nc2ccc(C)cc2)nnc1-c1ccc(Cl)cc1	none
CN(C)S(=O)(=O)c1cccc(NC(=S)Nc2ccc(Cl)cc2Cl)c1	none
CCOc1cc(-c2cc(-c3ccc(C)o3)nc(N)c2C#N)ccc1O	TIM10 inh 43 | tim10 confirm inactive
O=C(Nc1ccc2c(c1)OCO2)c1cccs1	TIM10 inh 47.3 | tim10 confirm 36.6
CCCCOP(=O)(c1ccc(N(C)C)cc1)C(O)c1ccc(OC)cc1 (stereo unspecified)	none
CC(c1ccco1)N(C(=O)c1ccccc1NS(=O)(=O)c1cc([N+](=O)[O-])ccc1Cl)c1ccccn1 (stereo unspecified)	TIM10 inh 45 | tim10 confirm 34
CC1CN(CC(O)COC(c2ccc(Cl)cc2)c2ccc(Cl)cc2)CC(C)O1 (stereo unspecified)	TIM10 inh 46 | tim10 confirm 40
Cc1ccc2nc(-c3ccncc3)c(NC3CCCC3)n2c1	none
COc1ccc(NC(=O)COc2coc(CN3CCN(c4ccccc4)CC3)cc2=O)cc1	none (no result: NALP1 inh)
CSCC[C@H](NC(=O)c1ccc2c(c1)OCO2)c1nnc2ccccn12	none
COc1cc2c(C(=O)N3CCN(c4ccccc4C)CC3)c(C)oc2cc1Br	TIM10 inh 52 | tim10 confirm 35
CSc1nn2cc(CCN3CCOCC3)c(-c3ccc(F)cc3)nc2c1C#N	none
Cn1nccc1C(=O)Oc1cccc(/C=N/NC(=O)c2ccccc2O)c1	none
COC(=O)c1ccc(C(=O)Nc2ccc(C(C)C)cc2N)cc1	none
Oc1ccc(-c2cccc(-c3ccc(O)cc3)n2)cc1	TIM10 inh 44.4 | tim10 confirm 31.8
COc1ccccc1C(=O)N/C(=C\c1ccccc1)C(=O)NCc1ccco1	none
CCOC(=O)N1CCC(n2c(SCC(=O)N3CCCC3)nc3ccccc3c2=O)CC1	none
Cc1nc2cc(NC(=O)COc3ccc(C#N)cc3)ccc2n1-c1ccccc1	none
CCC(CC)NC(=O)CN1CCN(S(=O)(=O)c2ccc(Br)s2)CC1	none (no result: NALP1 inh)
Cc1nn(C(=O)CCCn2cc([N+](=O)[O-])cn2)c(C)c1Cl	none
CCc1ccccc1-n1nnnc1-c1cnccc1C(F)(F)F	none
COCCN(Cc1ccccc1)C(=S)Nc1ccc(Cl)cc1	TIM10 inh 41 | tim10 confirm 40
N=C1SC(CC(=O)Nc2ccc([N+](=O)[O-])cc2)C(=O)N1c1ccccc1 (stereo unspecified)	TIM10 inh 57 | tim10 confirm inactive
N#CC(c1nc2ccccc2nc1N1CCCC1)S(=O)(=O)c1ccccc1 (stereo unspecified)	TIM10 inh 41 | tim10 confirm inactive
S=C(Nc1ccccc1)Nc1cc(Cl)ccc1Oc1ccccc1	TIM10 inh 48 (no result: NALP1 inh) | tim10 confirm inactive
CC(=O)Nc1ccc(NC(=O)C(C)OC(=O)CCSc2ccccc2Cl)cc1 (stereo unspecified)	TIM10 inh 97 (no result: NALP1 inh) | tim10 confirm inactive
Cc1cccc(C(=O)OCC(=O)N2CCCC2=O)c1[N+](=O)[O-]	none (no result: NALP1 inh)
O=c1c2c3c(sc2ncn1/N=C/c1ccc([N+](=O)[O-])o1)CCCC3	TIM10 inh 69 | tim10 confirm 96
Cc1cc(C)n(-c2nc(NC(C)(C)C)nc(NC(C)(C)C)n2)n1	TIM10 inh 45.0 | tim10 confirm 43.0
COC(=O)c1cc2ccccc2c(-c2c(OC)c(C(=O)OC)cc3ccccc23)c1OC	TIM10 inh 44.0 | tim10 confirm 29.9
Cc1ccc(C(=O)NCc2ccc3c(c2)OCO3)c(C)c1	TIM10 inh 67 | tim10 confirm inactive
CCOC(=O)CNC(=O)N1CCCC(C(=O)c2ccccc2SC)C1 (stereo unspecified)	none
O=C(NC12CC3CC(CC(C3)C1)C2)c1ccc(-c2ccc(Br)cc2)o1	TIM10 inh 49 | tim10 confirm 54
COc1ccc(-c2oc3ncn(CCN4CCOCC4)c(=N)c3c2-c2ccc(OC)cc2)cc1	TIM10 inh 42 | tim10 confirm inactive
COc1ccc(-c2cc(C3CCN(c4cc(Cl)nc(N)n4)CC3)[nH]n2)cc1	TIM10 inh 43 | tim10 confirm inactive
O=c1cc(-c2ccccc2)[nH]n1-c1nc2ccccc2s1	none
CCCCc1ccc(-n2c(Cc3cccs3)n[nH]c2=S)cc1	TIM10 inh 52 | tim10 confirm 36
CCCCn1c(N)c(N(CC(C)C)C(=O)CCNC(=O)c2ccc([N+](=O)[O-])cc2)c(=O)[nH]c1=O	none (no result: NALP1 inh)
COc1ccc(OC)c(NC(=S)NCc2ccccc2OC)c1	none
CC(=O)C1=C(C)Nc2ncnn2C1c1ccccc1F (stereo unspecified)	TIM10 inh 96.5 | tim10 confirm inactive
CCCOc1ccc(C(=O)NNC(=S)NC(=O)c2ccccc2)cc1	none
COc1ccc(C)cc1N(CC(=O)N1CCCCCC1)S(=O)(=O)c1ccccc1	none
O=C(NCC1CCCO1)c1cc2ccccc2oc1=O (stereo unspecified)	TIM10 inh 95 | tim10 confirm inactive
c1ccc(-c2nnc(OCC3CCCO3)c3ccccc23)cc1 (stereo unspecified)	none
Cn1c(N=Nc2ccccc2)nc2ccccc21	none
Cc1ccc(S(=O)(=O)N2CCN(C(=O)c3cc4c(s3)CCCC4)CC2)c(C)c1	none (no result: NALP1 inh)
CC1CCC2(CC1)NC(=O)N(CC(=O)NCCc1ccc(F)cc1)C2=O (stereo unspecified)	TIM10 inh 68 (no result: NALP1 inh) | tim10 confirm inactive
CCCN(CC(=O)Nc1ccccc1OC)C(=O)C1=COCCO1	none (no result: NALP1 inh)
CCCCCOC(=O)c1[nH]c2c(c1C)C(=O)C(C(=O)OC)C(C)C2 (stereo unspecified)	TIM10 inh 43 | tim10 confirm 37
CCOc1ccc(N(CC(=O)NCCc2ccccc2)C(=O)CCC(=O)Nc2nccs2)cc1	none
COc1ccc(S(=O)(=O)N2CCNCC2)cc1	none
CCCn1c(=O)c(C(=O)NNC(=O)c2ccc(Cl)cc2Cl)c(O)c2ccccc21	none
COc1cccc(-c2cc(C(=O)N3CCN(C(c4ccccc4)c4ccccc4)CC3)no2)c1	TIM10 inh 56.6 | tim10 confirm 44.0
O=C(NNc1cc(Cl)ccc1Cl)C1CCC1	none
Cc1cccc(NC(=O)c2cc([N+](=O)[O-])ccc2NCC2CCCO2)n1 (stereo unspecified)	TIM10 inh 49.1 | tim10 confirm 42.7
CCOc1ccc(NC(=O)c2nn(C)c(C(=O)Nc3ccc(OCC)cc3)c2[N+](=O)[O-])cc1	TIM10 inh 93.5 | tim10 confirm inactive
O=C(Nc1ccccc1)Nc1cccc(Cl)c1Cl	TIM10 inh 45 | tim10 confirm inactive
Cc1ccc(/C=N/NC(=S)NCCc2ccccc2)s1	none
Nc1cc(OC(=O)c2cccs2)nn1S(=O)(=O)c1ccccc1	TIM10 inh 55 | tim10 confirm inactive
